From PubChem BioAssay (NCATS) come the findings set out here.

The target of assay [1] is Lysosomal acid glucosylceramidase (Homo sapiens) (UniProt P04062). Nature of the assay: Glucocerebrosidase-p2 (AID 348; in the data active means potency below about 10 µM; further: potency means the concentration at half of the fitted maximal effect). To be noted: purified GBA, blue fluorogenic substrate, 40 min. The procedure, abridged:
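Compounds titrated from 0.6 nM upwards against 0.2 nM enzyme in pH 5.9 citric acid/KH2PO4, taurocholate, tween-20; blue fluorogenic substrate 80 uM, 40 min room temperature, stopped and read Ex 365/Em 440 for AC50.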

Assay [2] in a line: AP1 Signaling Pathway (AID 357; active means well fitted curve in either direction with a large enough effect, not every such curve was filed as active;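 further: ME-180 reporter cells stimulated with EGF at its EC50 level; on the % scale 0 is the no-effect control and ±100 the full control effect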). The settings on record: ME-180 AP-1-bla reporter, EGF-induced, beta-lactamase ratio, 5 h; at 7.69 µM (top of the series) unless noted. A digest of the protocol:
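Titration-series screen for positive or negative modulators of EC50 EGF-induced signaling in ME-180 cells carrying an AP-1-driven beta-lactamase reporter. After 5 hours at 37 degrees Celsius, CCF4 460nm/530nm emission ratio gave %Activity; AC50 values derived.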

For assay [3], the target named is Cytochrome P450 1A2 (Homo sapiens) (UniProt P05177). The assay is described as follows: p450-cyp1a2 (AID 410; calls by dose curve; further: potency means the concentration at half of the fitted maximal effect). The settings on record: recombinant CYP1A2, luciferin-ME demethylation, luminescence; series mostly up to 57 µM. The procedure, abridged:
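Luminescent readout of luciferin formed from Luciferin-ME by human CYP1A2; data normalized against complete inhibition by 57 uM furafylline. Enzyme 20nM, substrate 100uM at Km, 100mM KPO4 buffer, 60 min reaction at room temperature.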

The nature of assay [4]: NFAT Signaling Pathway (AID 444; active means well fitted curve in either direction with a large enough effect, not every such curve was filed as active;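 further: carbachol stimulus at about its EC50 of 1 µM final; on the % scale 0 is the no-effect control and ±100 the full control effect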). The settings on record: Jurkat NFAT-bla M1, carbachol, beta-lactamase ratio, 5 h; at 7.69 µM (top of the series) unless noted. The procedure, abridged: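 Jurkat cells with NFAT-driven β-lactamase reporter and co-expressed M1 receptor, stimulated with carbachol (final 1 uM, ~EC50), compound titration, 5 h at 37 °C. CCF4 loaded 1 h at RT; 460/530 nm ratio gave %activity and AC50.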

A short description of assay [5]: Stat Signaling Pathway (AID 446; active means well fitted curve in either direction with a large enough effect, not every such curve was filed as active;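 further: ME-180 cervical cancer cells given 40 pM IL-6 alongside compound; SIE-controlled beta-lactamase reporter measured as 460/530 nm FRET emission ratio; on the % scale 0 is the no-effect control and ±100 the full control effect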). To be noted: ME-180 SIE beta-lactamase reporter, IL-6 stimulated, 5 h; at 7.69 µM (top of the series) unless noted. The procedure, abridged: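 Reporter line: ME-180 cervical carcinoma, SIE-beta-lactamase. Treatment: compound with 40 pM IL-6, 5 hrs, 37 C, in low-serum OPTI-MEM with 10 mM HEPES pH 7.3. Detection: 460/530 nm fluorescence.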

In assay [6] the target is Glucocorticoid receptor (Homo sapiens) (UniProt P04150). The assay is described as follows: GR-GFP Redistribution (AID 450;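 active means compounds whose dose series gives a full or clear partial fitted curve of increased nuclear translocation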; further: potency means the concentration at half of the fitted maximal effect). To be noted: U2OS GR-GFP nuclear translocation, laser cytometry, 2 h.
Assay [7] has the same target. Nature of the assay: GR-EFC Redistribution (AID 451; calls by dose curve; further: potency means the concentration at half of the fitted maximal effect). To be noted: CHO-K1 GR-EFC translocation, beta-gal luminescence, 2 h. The procedure, abridged: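 CHO-K1 cells expressing nuclear EA and GR-ED fragments of b-gal; compounds titrated up to 46 uM final, 2 h at 37 C. GR nuclear translocation read as complemented b-gal luminescence after 1 h RT detection.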
The target in assay [8] is Mitogen-activated protein kinase 10 (Mus musculus) (UniProt Q61831). Nature of the assay: JNK3 AlphaScreen Assay (AID 530; active means well fitted curve in either direction with a large enough effect, not every such curve was filed as active;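 further: kinase came from lysate of stimulated human HepG2 cells; signal reports phosphorylation of biotinylated GST-cJun 1-79 at Ser73 with 10 µM ATP; on the % scale 0 is the no-effect control and ±100 the full control effect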). To be noted: JNK3 lysate, c-Jun phosphorylation; series mostly up to 57.1 µM. The procedure, abridged: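 Pre-activated (IL-1β/TNFα) JNK3 in HepG2 lysates phosphorylates biotin-GST-cJun(1-79), 10 uM ATP; anti-phospho-cJun(Ser73) AlphaScreen read at room temperature, pH 7.6 Tris buffer. Compounds pre-incubated 15 min as titrations.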
(In general: In Alpha technology, singlet oxygen from a donor bead excites a nearby acceptor bead.)

Assay [9] concerns the target Cytochrome P450 3A4 (Homo sapiens) (UniProt P08684). The assay is described as follows: qHTS Assay for Activators of Cytochrome P450 3A4 (AID 885). Further: nearly all actives have a fitted effect of over 65% in size. The settings on record: recombinant CYP3A4, Luciferin-PPXE luminescence, 60 min; series mostly up to 57.1 µM. The procedure, abridged:
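Signal was normalized against complete inhibition by 57 uM ketoconazole. The reaction used 20nM CYP3A4 with 25uM Luciferin-PPXE, 10-min compound preincubation and a 60-min NADPH-supported step at RT.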
(In general: qHTS replaces the single test concentration by a dilution series.)

Assay [10] concerns the target Cytochrome P450 2D6 (Homo sapiens) (UniProt P10635). The assay is described as follows: qHTS Assay for Inhibitors and Substrates of Cytochrome P450 2D6 (AID 891). Further: potency means the concentration at half of the fitted maximal effect; nearly all actives have a fitted effect of over 60% in size. To be noted: recombinant CYP2D6, luciferin-ME EGE luminescence; series mostly up to 57.1 µM. A digest of the protocol:
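Human CYP2D6 (5 nM) with 30 uM Luciferin-ME EGE (at Km) in 100 mM KPO4, compound preincubated 10 min, then NADPH regeneration system for 60 min at room temperature. Luciferin read by luminescence; normalized to 1.43 uM quinidine.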

Assay [11] is described as follows: Confirmation and Secondary Assay for Modulators of Hemoglobin Beta Chain Splicing at IVS2 654 locus (AID 910).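 Further: HeLa cells stably carrying EGFP split by mutant beta-globin IVS2-654 intron; % of control where 0% means no effect.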 The settings on record: HeLa EGFP-654 splicing reporter, GFP fluorescence, 48 h; series mostly up to 38.3 µM. A digest of the protocol: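 HeLa cells stably expressing EGFP interrupted by β-globin IVS2-654 intron, seeded overnight in Opti-MEM/2% FCS, then treated 2 days at 37 °C. Restored splicing read as total peak GFP intensity per well by laser scanning cytometry (488 nm excitation, 500–520 nm emission); 500 nM antisense PNA as control.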

Assay [12] is described as follows: Confirmation and Secondary Assay for Modulators of Hemoglobin Beta Chain Splicing at IVS2 705 locus (AID 930).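 Further: HeLa cells stably expressing the EGFP-705 splicing reporter; GFP fluorescence per well restored by corrected splicing of the IVS2-705 intron in EGFP; % of control where 0% means no effect.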 To be noted: HeLa EGFP-705 splicing reporter, GFP fluorescence, 48 h; series mostly up to 38.3 µM. The procedure, abridged:
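HeLa EGFP-705 reporter; 500 cells/well, o/n 37C 5% CO2; cpd 2 d; 488 ex/500-520 em laser scan; total peak GFP intensity/well. Ref: 500 nM […] antisense PNA.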

Assay [13] is described as follows: qHTS Assay for Lipid Storage Modulators (AID 1519; calls by dose curve). To be noted: Drosophila S3 cells, BODIPY lipid droplet/cell ratio, laser cytometry, cells loaded with oleic acid; for activity change, negative = inhibition: at 57.5 µM (top of the series). The procedure, abridged:
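Cells seeded at 5,000 per well were treated with compounds over a concentration series and loaded with oleic acid (400 uM, as added). Lipid droplet fluorescence (488 nm excitation, 500-530 nm channel) was read by laser-scanning cytometry and normalized to 20 uM Triacsin C.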

Assay [14] addresses Ubiquitin carboxyl-terminal hydrolase 1 (Homo sapiens) (UniProt O94782). The assay is described as follows: Inhibitors of USP1/UAF1: Pilot qHTS (AID 504865).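 Further: rhodamine fluorescence freed from ubiquitin-rhodamine substrate followed over time; top concentration of the series differs between compounds; on the % scale 0 is the no-effect control and ±100 the full control effect; nearly all actives have a fitted effect of over 35% in size.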 To be noted: purified USP1/UAF1, Ub-rhodamine cleavage fluorescence; series mostly up to 54.9 µM. The procedure, abridged:
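Deubiquitinase activity followed as kinetic rhodamine fluorescence release from 150 nM Ub-Rho. 1 nM USP1/UAF1 with compound, after 15 min room-temperature preincubation, in HEPES pH 7.8 buffer containing TCEP, EDTA, BSA and Tween-20.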

Assay [15] addresses 3',5'-cyclic-AMP phosphodiesterase 4B (Homo sapiens) (UniProt Q07343). The assay is described as follows: qHTS Assay for Inhibitors of PDE-IV (AID 607; active means well fitted activation curve with a large enough effect in the main read-out, with a control signal flat, not every such curve was filed as active; further: % of control where 0% means no effect). The settings on record: HEK293 ACTOne CNG channel cells, membrane potential fluorescence; series mostly up to 22.9 µM. A digest of the protocol: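 Cell-based read-out of cAMP via a modified cyclic nucleotide-gated channel and membrane potential dye (535/590 nm) in HEK293 cells expressing PDE4 endogenously. Compounds tested up to 22.9 uM final; 100 uM RO 20-1724 reference.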

Assay [16] deals with Cytochrome P450 3A4 (Homo sapiens) (UniProt P08684). Nature of the assay: qHTS Assay for Inhibitors and Substrates of Cytochrome P450 3A4 (AID 884). Further: potency means the concentration at half of the fitted maximal effect; nearly all actives have a fitted effect of over 50% in size. The settings on record: recombinant CYP3A4, Luciferin-PPXE luminescence; series mostly up to 57.1 µM. A digest of the protocol:
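20 nM human CYP3A4 with 25 uM Luciferin-PPXE (at KM) in 200 mM KPO4, preincubated 10 min with compound; NADPH regeneration started a 60 min RT reaction. Luciferin detected by luminescence, normalized to 57 uM ketoconazole as full inhibition.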

Assay [17] has as its target Cytochrome P450 2C19 (Homo sapiens) (UniProt P33261). Nature of the assay: qHTS Assay for Inhibitors and Substrates of Cytochrome P450 2C19 (AID 899). Further: potency means the concentration at half of the fitted maximal effect; nearly all actives have a fitted effect of over 60% in size. To be noted: recombinant CYP2C19, luciferin-H EGE luminescence; series mostly up to 57.1 µM. A digest of the protocol: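 Signal comes from luciferase acting on luciferin released by CYP2C19-mediated hydroxylation of Luciferin-H EGE, 10uM (KM). Assay mix: 5nM enzyme, 50mM KPO4; 60 min at 37C with NADPH regeneration. Data normalized against 57uM ketoconazole.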

The mark [18] stands for this setting: measured here: cell count channel max response.
The mark [19] stands for this setting: measured here: lipid channel max response.

Each structure is given as a SMILES string. Results filed as inconclusive are left out. The source made the active and inactive calls. Unless noted, the call rests on the fitted dose curve; in most records, active means well fitted curve in the direction sought with a large enough effect; inconclusive means small, poorly fitted or top-dose-only effect, or another doubt; inactive means no such curve, though single readings can be large; an effect the other way counts as inactive or inconclusive.

Sequence of 3',5'-cyclic-AMP phosphodiesterase 4B (Homo sapiens) (Q07343 whole entry, looked up): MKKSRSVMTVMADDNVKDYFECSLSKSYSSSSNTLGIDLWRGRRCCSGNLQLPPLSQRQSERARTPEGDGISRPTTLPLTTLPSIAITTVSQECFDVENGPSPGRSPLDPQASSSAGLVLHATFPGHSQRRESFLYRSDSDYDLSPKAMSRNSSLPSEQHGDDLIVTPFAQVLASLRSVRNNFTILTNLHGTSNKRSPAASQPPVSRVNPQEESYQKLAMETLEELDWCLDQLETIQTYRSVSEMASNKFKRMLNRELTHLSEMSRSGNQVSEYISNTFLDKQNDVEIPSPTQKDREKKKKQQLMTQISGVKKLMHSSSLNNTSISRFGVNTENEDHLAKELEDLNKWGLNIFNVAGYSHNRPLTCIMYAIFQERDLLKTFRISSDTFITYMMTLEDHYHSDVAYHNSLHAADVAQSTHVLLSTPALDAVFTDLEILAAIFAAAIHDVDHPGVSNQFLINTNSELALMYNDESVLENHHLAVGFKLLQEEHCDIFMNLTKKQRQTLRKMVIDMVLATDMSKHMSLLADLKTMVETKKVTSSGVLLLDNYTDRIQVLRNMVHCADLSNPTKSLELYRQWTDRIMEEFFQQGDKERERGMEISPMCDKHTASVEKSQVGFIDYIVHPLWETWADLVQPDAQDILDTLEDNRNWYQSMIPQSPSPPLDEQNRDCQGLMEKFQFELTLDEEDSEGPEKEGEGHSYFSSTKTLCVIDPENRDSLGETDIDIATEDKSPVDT
Sequence of Glucocorticoid receptor (Homo sapiens) (P04150 whole entry, looked up, the tested form may be a part): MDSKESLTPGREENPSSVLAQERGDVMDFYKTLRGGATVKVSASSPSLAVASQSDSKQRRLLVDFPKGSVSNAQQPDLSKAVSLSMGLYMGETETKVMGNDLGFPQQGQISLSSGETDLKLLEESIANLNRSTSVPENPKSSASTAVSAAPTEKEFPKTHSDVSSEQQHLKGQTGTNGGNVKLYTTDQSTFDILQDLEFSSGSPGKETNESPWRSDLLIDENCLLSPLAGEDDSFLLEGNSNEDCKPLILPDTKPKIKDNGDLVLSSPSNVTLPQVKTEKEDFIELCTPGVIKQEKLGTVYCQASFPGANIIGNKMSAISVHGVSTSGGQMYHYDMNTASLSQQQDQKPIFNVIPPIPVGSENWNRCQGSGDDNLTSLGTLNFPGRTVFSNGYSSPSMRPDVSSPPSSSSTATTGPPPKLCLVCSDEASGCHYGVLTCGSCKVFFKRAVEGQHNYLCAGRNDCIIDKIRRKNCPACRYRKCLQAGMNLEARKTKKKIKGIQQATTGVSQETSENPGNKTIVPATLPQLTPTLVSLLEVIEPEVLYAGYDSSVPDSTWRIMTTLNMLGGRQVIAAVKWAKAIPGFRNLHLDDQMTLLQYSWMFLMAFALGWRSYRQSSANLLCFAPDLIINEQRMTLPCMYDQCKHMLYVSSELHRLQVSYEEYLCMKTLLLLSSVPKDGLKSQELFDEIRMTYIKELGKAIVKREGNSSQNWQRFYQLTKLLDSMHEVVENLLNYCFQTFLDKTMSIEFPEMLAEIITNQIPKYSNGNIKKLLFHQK
Sequence of Cytochrome P450 3A4 (Homo sapiens) (P08684 whole entry, looked up): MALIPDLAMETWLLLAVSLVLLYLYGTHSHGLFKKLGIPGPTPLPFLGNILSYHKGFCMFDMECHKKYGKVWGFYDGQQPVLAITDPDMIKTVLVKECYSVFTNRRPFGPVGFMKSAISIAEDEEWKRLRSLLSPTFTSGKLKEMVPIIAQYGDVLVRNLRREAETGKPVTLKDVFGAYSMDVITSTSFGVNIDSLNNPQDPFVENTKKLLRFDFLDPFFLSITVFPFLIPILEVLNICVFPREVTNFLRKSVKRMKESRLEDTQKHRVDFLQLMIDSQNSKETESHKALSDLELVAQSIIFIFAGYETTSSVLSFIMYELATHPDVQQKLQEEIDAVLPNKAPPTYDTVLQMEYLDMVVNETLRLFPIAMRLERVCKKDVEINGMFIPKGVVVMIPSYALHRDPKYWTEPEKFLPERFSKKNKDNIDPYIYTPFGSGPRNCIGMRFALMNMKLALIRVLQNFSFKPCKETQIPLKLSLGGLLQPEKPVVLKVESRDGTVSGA
Sequence of Ubiquitin carboxyl-terminal hydrolase 1 (Homo sapiens) (O94782 whole entry, looked up): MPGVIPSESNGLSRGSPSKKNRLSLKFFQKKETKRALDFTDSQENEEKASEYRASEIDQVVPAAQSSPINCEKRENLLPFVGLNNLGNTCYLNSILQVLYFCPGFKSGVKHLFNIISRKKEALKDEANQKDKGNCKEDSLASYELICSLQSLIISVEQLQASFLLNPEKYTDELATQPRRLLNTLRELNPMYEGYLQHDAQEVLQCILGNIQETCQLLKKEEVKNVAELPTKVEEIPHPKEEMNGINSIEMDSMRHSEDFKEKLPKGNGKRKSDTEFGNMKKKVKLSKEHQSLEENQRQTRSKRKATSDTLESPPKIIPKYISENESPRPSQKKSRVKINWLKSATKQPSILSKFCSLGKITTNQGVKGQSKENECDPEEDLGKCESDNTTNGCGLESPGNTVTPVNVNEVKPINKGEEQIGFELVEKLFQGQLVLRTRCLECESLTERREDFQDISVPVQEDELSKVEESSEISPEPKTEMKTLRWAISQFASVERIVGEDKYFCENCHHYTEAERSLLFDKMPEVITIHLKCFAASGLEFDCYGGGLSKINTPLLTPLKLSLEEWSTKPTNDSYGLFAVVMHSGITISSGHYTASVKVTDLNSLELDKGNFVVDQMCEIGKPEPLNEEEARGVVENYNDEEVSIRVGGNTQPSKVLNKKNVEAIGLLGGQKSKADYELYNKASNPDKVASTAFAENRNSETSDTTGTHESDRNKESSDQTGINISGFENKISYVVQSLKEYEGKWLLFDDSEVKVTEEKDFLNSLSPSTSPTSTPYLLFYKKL
Sequence of Lysosomal acid glucosylceramidase (Homo sapiens) (P04062 whole entry, looked up): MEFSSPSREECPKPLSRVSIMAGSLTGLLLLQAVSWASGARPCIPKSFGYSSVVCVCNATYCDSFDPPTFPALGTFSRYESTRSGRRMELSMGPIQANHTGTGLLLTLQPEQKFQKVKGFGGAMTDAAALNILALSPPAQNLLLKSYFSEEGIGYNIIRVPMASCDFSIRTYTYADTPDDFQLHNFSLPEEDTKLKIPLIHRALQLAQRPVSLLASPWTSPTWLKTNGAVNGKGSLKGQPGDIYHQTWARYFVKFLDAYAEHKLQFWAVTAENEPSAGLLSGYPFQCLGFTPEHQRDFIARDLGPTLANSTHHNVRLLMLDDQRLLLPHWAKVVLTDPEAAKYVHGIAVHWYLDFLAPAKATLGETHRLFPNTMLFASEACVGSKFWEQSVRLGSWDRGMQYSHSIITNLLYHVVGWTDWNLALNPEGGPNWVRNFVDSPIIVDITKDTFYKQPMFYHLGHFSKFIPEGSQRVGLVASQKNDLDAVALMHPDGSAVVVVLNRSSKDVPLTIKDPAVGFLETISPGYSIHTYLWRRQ
Sequence of Cytochrome P450 1A2 (Homo sapiens) (P05177 whole entry, looked up): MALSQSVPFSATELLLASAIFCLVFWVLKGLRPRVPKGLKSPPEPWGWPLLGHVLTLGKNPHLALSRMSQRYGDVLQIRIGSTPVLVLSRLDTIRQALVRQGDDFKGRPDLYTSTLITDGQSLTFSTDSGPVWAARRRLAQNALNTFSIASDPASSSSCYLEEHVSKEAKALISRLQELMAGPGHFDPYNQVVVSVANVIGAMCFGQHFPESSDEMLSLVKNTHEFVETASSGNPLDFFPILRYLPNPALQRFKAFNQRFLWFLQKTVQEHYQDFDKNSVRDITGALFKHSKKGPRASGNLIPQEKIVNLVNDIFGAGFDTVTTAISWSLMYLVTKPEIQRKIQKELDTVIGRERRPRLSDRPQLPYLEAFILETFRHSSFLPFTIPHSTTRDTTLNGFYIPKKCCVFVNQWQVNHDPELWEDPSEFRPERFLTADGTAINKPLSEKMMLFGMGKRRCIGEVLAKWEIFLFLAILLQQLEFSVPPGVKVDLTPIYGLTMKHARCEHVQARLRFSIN
Sequence of Cytochrome P450 2C19 (Homo sapiens) (P33261 whole entry, looked up): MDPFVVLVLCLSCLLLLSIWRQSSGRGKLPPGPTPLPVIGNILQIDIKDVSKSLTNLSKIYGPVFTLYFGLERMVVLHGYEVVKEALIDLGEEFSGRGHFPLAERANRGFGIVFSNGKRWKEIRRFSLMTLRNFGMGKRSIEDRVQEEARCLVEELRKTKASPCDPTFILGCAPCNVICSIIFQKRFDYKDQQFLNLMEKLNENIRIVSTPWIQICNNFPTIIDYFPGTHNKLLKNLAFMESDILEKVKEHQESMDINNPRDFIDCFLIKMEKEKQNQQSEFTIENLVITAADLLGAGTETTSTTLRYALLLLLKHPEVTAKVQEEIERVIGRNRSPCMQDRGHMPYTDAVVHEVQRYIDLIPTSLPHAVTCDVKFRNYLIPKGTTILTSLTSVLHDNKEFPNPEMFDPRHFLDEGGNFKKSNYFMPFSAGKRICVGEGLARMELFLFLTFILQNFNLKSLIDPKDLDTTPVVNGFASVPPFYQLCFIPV
Sequence of Cytochrome P450 2D6 (Homo sapiens) (P10635 whole entry, looked up): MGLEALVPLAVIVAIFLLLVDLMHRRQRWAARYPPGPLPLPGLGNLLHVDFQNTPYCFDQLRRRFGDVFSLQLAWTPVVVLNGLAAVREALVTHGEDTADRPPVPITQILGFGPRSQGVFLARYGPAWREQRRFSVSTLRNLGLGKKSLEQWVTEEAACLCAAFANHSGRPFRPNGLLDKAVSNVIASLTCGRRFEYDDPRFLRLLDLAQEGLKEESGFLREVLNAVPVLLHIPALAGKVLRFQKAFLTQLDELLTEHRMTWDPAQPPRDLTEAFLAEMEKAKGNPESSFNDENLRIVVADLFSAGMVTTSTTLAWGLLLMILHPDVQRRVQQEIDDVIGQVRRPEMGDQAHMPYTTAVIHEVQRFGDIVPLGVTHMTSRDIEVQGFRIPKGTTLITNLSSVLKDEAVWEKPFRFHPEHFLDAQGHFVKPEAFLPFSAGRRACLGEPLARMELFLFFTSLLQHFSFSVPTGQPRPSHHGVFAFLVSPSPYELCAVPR

In the case of `CN(C)Cc1ccccc1-c1nc(N(C)Cc2ccco2)c2ccccc2n1`, the Potency is > 11.4 µM (inactive) in assay [1]; 0.794 µM (active) in assay [3]; > 46 µM (inactive) in [6]; > 46 µM (inactive) in assay [7]; 0.794 µM (active) in assay [10]. Also, the activity change, negative = inhibition in [2] is 9.21% (inactive); in assay [4], -18.4% (inactive); in assay [13], 6.11% (inactive). In assay [5], the activity, negative = inhibition was 3.87% (inactive). Also, the Potency result in assay [8], in [9], in assay [11] and in [14] was “inactive” in each case. Also, the result in assay [12] was inactive. In addition, the results for the max response in assay [13] (setting [18]) and in assay [13] (setting [19]) were 17.4% and 24.7%, respectively.

On to `COc1ccc2[nH]cc(CCNc3ncnc4ccc(-c5ccc(C(=O)N(C)C)cc5)cc34)c2c1`, for which the Potency in assay [1] was > 11.4 µM (inactive); in assay [3], 12.6 µM (active); in assay [6], > 46 µM (inactive); in assay [7] it was > 46 µM (inactive); in assay [16], 2.51 µM (active); in assay [17] it was 7.94 µM (active). Besides, the activity change, negative = inhibition in [2] is -28% (inactive); in assay [4], 5.5% (inactive); in assay [13] it was 0.717% (inactive). The activity, negative = inhibition in assay [5] was -28.2% (inactive). For the same compound, the Potency entry in assay [8], in [15], in assay [9] and in assay [11] was “inactive” in each case. Further, the call in assay [12] was inactive. Besides, the max response in assay [13] (setting [18]) and in assay [13] (setting [19]) was -23.3% each time.

Take `CN(C)c1ccc(-c2cc(NCc3cccnc3)ncn2)cc1`: the Potency is > 11.4 µM (inactive) in assay [1]; 0.398 µM (active) in assay [3]; > 46 µM (inactive) in assay [6]; > 46 µM (inactive) in assay [7]; 3.16 µM (active) in assay [16]. The activity change, negative = inhibition is -9.72% (inactive) in assay [2], 5.75% (inactive) in assay [4] and 7.63% (inactive) in assay [13]. Further, in assay [5], the activity, negative = inhibition is 0.912% (inactive). Moreover, the Potency entry in [8], in assay [15], in assay [9], in [11] and in assay [14] was “inactive” in each case. The outcome in assay [12] was inactive. In addition, the results for the max response in assay [13] (setting [18]) and in assay [13] (setting [19]) were 14.7% and 22.6%, respectively.

For the compound `COc1ccc2[nH]cc(CCNc3cc(-c4ccoc4)ncn3)c2c1`, the Potency in assay [1] is > 11.4 µM (inactive); in assay [3], 0.631 µM (active); in [7], > 46 µM (inactive); in assay [17] it was 5.01 µM (active). The results for the activity change, negative = inhibition in [2], in [4] and in assay [13] were -5.94% (inactive), 2.58% (inactive) and 11% (inactive), respectively. Also, the activity, negative = inhibition in assay [5] is 2.87% (inactive). The Potency entry in [8], in [15], in assay [9], in assay [11] and in [14] was “inactive” in each case. Further, the compound was called inactive in assay [12]. Besides, the results for the max response in [13] (setting [18]) and in assay [13] (setting [19]) were 6.67% and 17.6%, respectively.

For `COc1ncc2nc(-c3ccc(Cl)cc3)c(=O)n(-c3ccccc3)c2n1`, the Potency in assay [1] is > 11.4 µM (inactive); in assay [3], 1.58 µM (active); in assay [6] it was > 9.22 µM (inactive); in [7], > 46 µM (inactive). The activity change, negative = inhibition was -12.8% (inactive) in assay [2], -0.099% (inactive) in [4] and -0.888% (inactive) in assay [13]. The activity, negative = inhibition in assay [5] was 0.109% (inactive). Also, the Potency result in assay [8] and in [15] was “inactive” each time. The max response in assay [13] (setting [18]) was 12%; in [13] (setting [19]) it was 16.2%.
